According to PubChem BioAssay AID485270 (The Scripps Research Institute Molecular Screening Center, 2010):
In all, about 330,000 compounds went through this assay and about 5,800 (1.8%) were called active. This is one part of a sample in which actives are shown more often than they occur. Cut-off read from the data, not from the text of the source: active = inhibition mostly above about 38% (no sharp cut-off); inactive = mostly below about 40%.

Target: Orexin/Hypocretin receptor type 1 (Homo sapiens) (UniProt O43613)
Assay: antagonists of human orexin 1 receptor (OX1R) (AID 485270);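 note: 0% = agonist challenge alone and 100% = reference antagonist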
Details: OX1R-expressing cells, FRET antagonist read-out; at 6.6 µM; stronger effect = higher value

Sequence of Orexin/Hypocretin receptor type 1 (Homo sapiens) (O43613 whole entry, looked up): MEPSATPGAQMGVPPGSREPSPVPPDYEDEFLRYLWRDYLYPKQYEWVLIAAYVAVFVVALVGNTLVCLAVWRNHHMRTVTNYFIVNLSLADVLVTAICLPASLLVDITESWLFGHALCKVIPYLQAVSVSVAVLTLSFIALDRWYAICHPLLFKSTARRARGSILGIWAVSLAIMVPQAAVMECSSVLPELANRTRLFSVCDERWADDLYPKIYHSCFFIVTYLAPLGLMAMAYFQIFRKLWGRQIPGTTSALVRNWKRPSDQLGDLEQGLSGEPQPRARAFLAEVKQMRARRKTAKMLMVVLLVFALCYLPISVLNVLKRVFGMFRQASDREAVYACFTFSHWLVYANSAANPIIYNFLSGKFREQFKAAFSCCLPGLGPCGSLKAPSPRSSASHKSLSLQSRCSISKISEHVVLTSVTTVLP

inhibition, active:
CCOC(=O)Cn1c(O)c(N=NC(=O)CNC(=O)Cc2ccccc2)c2ccccc21 38.3%
Cc1ccc(N(CC(=O)Nc2cc(C)cc(C)c2)S(=O)(=O)c2cccc3nonc23)cc1 46.5%
Cc1ccc(S(=O)(=O)N2[C@@H](c3cccc(Cl)c3)C(C(=O)O)=CC[C@H]2c2ccc(Cl)c(Cl)c2)cc1 81.4%
Cc1cc(C)cc(NC(=O)C2CCCN2S(=O)(=O)c2cccc3cccnc23)c1 (stereo unspecified) 89.3%
COc1ccc(NC(=O)Nc2cccc3cccnc23)cc1 40%
COc1ccc2[nH]c(=O)c(CNc3ccc(C)c(C)c3)cc2c1 108%
C=CCNC(=O)c1ccc2c3n(nc2c1)-c1ccc(C)cc1CO3 75%
Nc1ccc2nc3c(=O)[nH]c(=S)[nH]c3nc2c1 93.8%
CN=C1C=C/C(=N/N=c2\ccn(O)cc2C)C=C1C 58.6%
O=C(Nc1ccccc1)c1ccc2nsnc2c1 41.3%
C[N+](C)(CCCCCC[N+](C)(C)CCCN1C(=O)c2cccc3cccc(c23)C1=O)CCCN1C(=O)c2cccc3cccc(c23)C1=O 68.8%
CC[n+]1cc(C)ccc1/C=C/c1ccc(N(C)C)cc1 52.2%
CN1CCN(/N=C/c2ccc(-c3ccc([N+](=O)[O-])cc3)o2)CC1 83.2%
CSc1ccccc1OCc1cc(C(=O)N(C)CCc2c(C)n[nH]c2C)no1 43.7%
C=CCSc1nsc(NC(=O)Nc2cccc(C(C)=O)c2)n1 58.4%
COc1ccc(C(CNC(=O)c2cccc(S(=O)(=O)Nc3ccccc3Cl)c2)N2CCOCC2)cc1 (stereo unspecified) 34.6%
O=C(CN1C(=O)c2cccc3cccc(c23)C1=O)N1CCCCC1 79.7%
Cc1sc(NC(=O)c2ccc3ncsc3c2)c(C(N)=O)c1C 43.8%

inhibition, inactive:
CCN(CC(=O)NCc1ccc(F)cc1)S(=O)(=O)c1ccc(Cl)s1 6.16%
O=C(CSc1nccn1-c1cccc(F)c1)NC1CCCC1 1.88%
Fc1ccc(Nc2nnns2)cc1 11.1%
COc1ccc(-c2sc3ccc(OC)cc3c2C#Cc2ccccn2)cc1 8.84%
CCCOc1ccc(Cn2c(O)cc(=O)[nH]c2=O)cc1 6.66%
Cc1cc(=O)oc(C)c1C(=O)NCc1ccc(F)cc1 19.4%
Cc1ccc(NS(=O)(=O)c2ccc(C(C)C)cc2)cc1S(=O)(=O)N1CCOCC1 1.43%
N/C(=N\OC(=O)c1ccc([N+](=O)[O-])cc1)c1ccccn1 53.4%
Cc1csc(=O)n1CC(=O)Nc1ccc(S(C)(=O)=O)cc1 7.39%
CN(c1ccccc1)S(=O)(=O)c1ccc(C(=O)N2CCN(c3ccccc3Cl)CC2)cc1 9.4%
COc1ccc(C(=O)Nc2cc(S(=O)(=O)N3CCCC3)ccc2Cl)cc1 16.2%
Cc1c(C(=O)N2CC(C)OC(C)C2)sc2nc(-c3ccccc3)cn12 (stereo unspecified) 19.5%
Cc1noc(C)c1S(=O)(=O)N(C)C[C@H]1Oc2ccc(NC(=O)C3CC3)cc2C(=O)N([C@H](C)CO)C[C@@H]1C 3.87%
Cc1nc(-c2ccc([N+](=O)[O-])cc2)c(-c2ccccc2)o1 5.07%
COc1cccc(NC(=O)COC(=O)c2ccc3ccccc3n2)c1 10.5%
CCN(CC)C(=O)[C@H]1CC(CC(=O)NCc2ccco2)C(=O)N2CCc3c([nH]c4ccccc34)[C@]12C (stereo partly specified) 6.65%
CCN(CC)c1ccc(/C=N/NC(=O)CNC(=O)c2cccnc2)cc1 3.18%
O=C(Nc1ccccn1)C1CCN(S(=O)(=O)c2ccc3c(c2)OCCO3)CC1 -0.64%
COc1cccc2sc3cc(NCC[C@@H]4CCCN4C)ccc3c(=O)c12 20.1%
COc1ccc(C(=O)COC(=O)CN2C(=O)C3CC=CCC3C2=O)c(OC)c1 (stereo unspecified) 0.55%
Cc1noc(C)c1NC(=O)Nc1ccc2c(c1)C(=O)N([C@H](C)CO)C[C@H](C)[C@@H](CN(C)C(=O)Nc1ccc(C(F)(F)F)cc1)O2 7.42%
COc1ccccc1NS(=O)(=O)c1ccc(C)c(C(=O)NNC(=O)c2csc(N3CCOCC3)n2)c1 2.72%
C=CC[C@@H](CC(=O)N[C@H](CO)Cc1ccccc1)C(=O)N[C@@H](COC(=O)[C@@H](CC=C)Cc1ccc(F)cc1)Cc1c[nH]c2ccccc12 5.38%
Cc1ccc(CNC(=O)Cn2cnc3c(NCc4ccccc4)ncnc32)o1 13.2%
O=C1c2cccc3cccc(c23)C(=O)N1c1cccc(O)c1 26.1%
CC(C)c1ccc(C(=O)OC2CCOC2=O)cc1 (stereo unspecified) 27.2%
CCn1c(=S)[nH]c2cc(S(=O)(=O)N3CCOCC3)ccc21 8.76%
O=C(Nc1cccc(S(=O)(=O)NC2=NCCC2)c1)c1ccc(F)cc1F 3.06%
Cc1cccc(C)c1OC(=O)CSc1nnc(-c2ccccc2)o1 27.6%
COC(=O)c1ccc(/C=N/NC(=O)C(=O)N2CCCCCC2)cc1 44.8%
Cc1cccc(C(=O)N[C@H](C(=O)NCc2cccs2)C(C)C)c1 11.5%
O=C(COC(=O)c1ccc(O)cc1O)c1ccc2c(c1)OCCO2 9.27%
Cc1ccc2c(c1)NC(=O)[C@@]1(C)[C@@H](c3ccccc3)[C@H]3COc4ccc(Cl)cc4[C@@H]3N1C2=O 27.8%
CC[C@]1(C(=O)OC)[C@H]2C(=O)N(Cc3ccccc3)C(=O)[C@H]2[C@H]2CN=C(SCc3ccc(C#N)cc3)N21 4.34%
O=C(NC(=S)Nc1ccc(Br)cc1F)C1CCCCC1 4.65%
CC(=O)Nc1ccc(S(=O)(=O)NCCC(=O)N2CCN(c3ccccc3Cl)CC2)cc1 13.1%
C=CC1=C(C(=O)O)N2C(=O)[C@@H](NC(=O)/C(=N\OCC(=O)O)c3csc(N)n3)[C@H]2SC1 9.76%
CCN([C@H](CO)C(C)C)S(=O)(=O)c1ccccc1Br 8.87%
Cc1ccc2cc(CCNC(=O)c3c(-c4ccccc4Cl)noc3C)c(=O)[nH]c2c1 6.94%
CCC1C(=O)c2ccccc2N(C)C1=O (stereo unspecified) 17.9%
COC(=O)[C@@]1(C)[C@H]2C(=O)N(Cc3ccccc3)C(=O)[C@H]2[C@H]2CN=C(SCC3CC3)N21 4.86%
Cc1ccsc1C(=O)OCC(=O)NCCc1ccccc1 1.76%
CN(CC(=O)O)S(=O)(=O)c1ccc2oc3ccccc3c2c1 7.24%
O=C(CSc1nnc(-c2ccc([N+](=O)[O-])cc2)o1)Nc1ccccn1 20.6%
Cc1ccc(S(=O)(=O)N/N=C\c2cc3c(cc2[N+](=O)[O-])OCO3)cc1 29.4%
O=C(CN1C(=O)S/C(=C\c2ccccc2F)C1=O)NCCCn1ccnc1 20.4%
CN(Cc1ccc(CNC[C@H]2O[C@@H](n3cnc4c(N)ncnc43)[C@H](O)[C@@H]2O)o1)S(C)(=O)=O -3.7%
C/C(=N\NC(=O)c1ccc2ccccc2c1)c1cccnc1 7.2%
O=C(CNC(=O)c1ccco1)NNC(=O)c1ccc(Br)cc1 1.51%
C[C@@H]1CN([C@H](C)CO)C(=O)c2cc(NC(=O)NC3CCCCC3)ccc2O[C@H]1CN(C)S(C)(=O)=O 0.78%
O=C(NCCCN1CCOCC1)c1ccc(N2CCCC2)c([N+](=O)[O-])c1 52.4%
COCCCNC(=O)CC1C[C@H](C(=O)N2CCCCC2)[C@@]2(CCc3ccccc3)c3[nH]c4ccccc4c3CCN2C1=O (stereo partly specified) 2.77%
Nn1c(SCC(=O)Nc2ccc3c(c2)CCC3)nnc1C1CC1 10.2%
CC(Oc1ccc2c(-c3ccccc3)cc(=O)oc2c1)C(=O)NC(Cc1c[nH]c2ccccc12)C(=O)O (stereo unspecified) 12.5%
N#CC(=C1CCCC1)c1nc(-c2ccc(Cl)cc2)cs1 20.1%
O=C(Nc1ccc(-n2cccn2)cc1)C1CCN(Cc2ccsc2)CC1 -0.73%
O=C(Nc1cccc(NC(=O)c2cccc(F)c2)c1)c1ccccc1 16.8%
CCOc1cc(NC(=S)NCCCOC)c(OCC)cc1NC(=O)c1ccco1 11.1%
O=C(CNC(=O)c1n[nH]c2ccccc12)Nc1cc(Cl)ccc1Cl 11.3%
COc1ccc(CCC(=O)N2CCN(S(=O)(=O)c3ccc(OC)cc3)CC2)cc1 3.59%
O=C1CC2(CCCC2)C(=O)N1CN1CCN(S(=O)(=O)c2ccc(F)cc2F)CC1 6.49%
COc1ccc(S(=O)(=O)N(C)C[C@H]2Oc3ccc(NS(=O)(=O)c4cccs4)cc3CC(=O)N([C@H](C)CO)C[C@H]2C)cc1 8.61%
CCOC(=O)C1=C(C)NC(=O)N(C(C)=O)C1c1ccc(Cl)cc1 (stereo unspecified) 12.3%
COc1ccc(S(=O)(=O)N(C)C[C@@H]2Oc3ccc(NS(=O)(=O)c4cn(C)cn4)cc3C(=O)N([C@@H](C)CO)C[C@@H]2C)cc1 1.11%
CCOc1ncccc1C(=O)Nc1ccc2c(c1)OCCO2 14.1%
O=C(Nc1ccccc1F)c1ccc(Cn2cc(Br)cn2)cc1 8.12%
C=CCC[C@H](Cc1ccc(F)cc1)C(=O)OC[C@H](C)NC(=O)[C@H](CC=C)CC(=O)N(CCO)Cc1ccccc1 17.6%
COc1ccc(C(=O)c2c(C)oc3cc([N+](=O)[O-])c(O)c([N+](=O)[O-])c23)cc1 30.6%
O=C(Cn1cnc2c(OCc3ccccc3)ncnc21)NCc1nc2ccccc2[nH]1 14.3%
CCCCOc1ccc(N(CC(=O)NC(C)C)C(=O)CCC(=O)Nc2ccccn2)cc1 4.64%
CCCS(=O)(=O)N1CCC(CCOc2ccccc2)(C(=O)OCC)CC1 17.7%
CCCN(CC1CC1)C(=O)COC(=O)c1ccc(C)cc1O 10.6%
CC(C)(C)n1cnnc1Sc1ccc([N+](=O)[O-])cn1 36.8%
